Experimental data: publication PMC10812921, “Transcriptional Coactivator BOB1 (OBF1, OCA-B) Modulates the Specificity of DNA Recognition by the POU-Domain Factors OCT1 and OCT2 in a Monomeric Configuration”

Columns and labels:
POU1 (OCT1 POU domain) = POU1 (OCT1 POU domain) (human, UniProt P14859 260-458); assay: EMSA-SELEX-seq; no BOB1; 20 mM Tris-HCl pH 7.6, 140 mM NaCl, 10% glycerol, 0.5 mM EDTA, 0.05% Triton X-100, 0.1 mg/mL BSA, 0.1 mg/mL poly(dI-dC), 5 mM DTT, room temperature, 20 min; high values mean tight binding; details: protein: recombinant; dsDNA, one strand shown
Procedure, shortened: (§1)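 Binding preference is reported as the percentage of sequenced 8-mers that match a motif pattern. Tagged POU-domain proteins were made in E. coli BL21, purified under denaturing conditions and renatured. A 30 ng portion was combined with 300 ng of a PCR-amplified double-stranded random 35-nt library, with or without 28 ng coactivator protein, in 20 μL Tris–HCl pH 7.6 binding buffer for 20 min at RT. Complex bands were excised from native 6% PAGE, eluted and PCR-amplified over four rounds before Illumina sequencing.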

POU2 (OCT2 POU domain) = biological target: T1, POU2 (OCT2 POU domain) (human, UniProt P09086 175-386); assay: as above; details: protein: recombinant; dsDNA, one strand shown
T1 sequence: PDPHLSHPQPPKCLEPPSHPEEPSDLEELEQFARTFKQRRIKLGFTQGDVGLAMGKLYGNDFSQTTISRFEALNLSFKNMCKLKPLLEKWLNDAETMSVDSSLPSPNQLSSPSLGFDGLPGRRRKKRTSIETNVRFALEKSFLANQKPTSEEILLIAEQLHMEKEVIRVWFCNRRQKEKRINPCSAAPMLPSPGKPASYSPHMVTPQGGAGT
Procedure, shortened: as §1

[1] = biological target: POU1 (OCT1 POU domain);BOB1 (OBF1, OCA-B) (human;human, UniProt P14859;Q16633 260-458;1-256, |); assay: EMSA-SELEX-seq; with BOB1 (ternary complex band); 20 mM Tris-HCl pH 7.6, 140 mM NaCl, 10% glycerol, 0.5 mM EDTA, 0.05% Triton X-100, 0.1 mg/mL BSA, 0.1 mg/mL poly(dI-dC), 5 mM DTT, room temperature, 20 min; high values mean tight binding; details: protein: recombinant;recombinant; copies: 1;1; dsDNA, one strand shown
Procedure, shortened: as §1

[2] = biological target: T2, POU2 (OCT2 POU domain);BOB1 (OBF1, OCA-B) (human;human, UniProt P09086;Q16633 175-386;1-256, |); assay: as above; details: protein: recombinant;recombinant; copies: 1;1; dsDNA, one strand shown
T2 sequence 1: T1 sequence
T2 sequence 2: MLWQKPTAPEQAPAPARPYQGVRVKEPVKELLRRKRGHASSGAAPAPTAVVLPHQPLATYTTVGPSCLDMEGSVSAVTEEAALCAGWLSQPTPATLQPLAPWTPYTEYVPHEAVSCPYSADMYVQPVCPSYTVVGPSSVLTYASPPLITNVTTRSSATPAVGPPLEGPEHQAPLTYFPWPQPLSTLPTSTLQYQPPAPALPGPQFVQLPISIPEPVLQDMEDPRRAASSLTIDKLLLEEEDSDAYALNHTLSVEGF
Procedure, shortened: as §1

POU1 (OCT1 POU domain), sequence (P14859 260-458): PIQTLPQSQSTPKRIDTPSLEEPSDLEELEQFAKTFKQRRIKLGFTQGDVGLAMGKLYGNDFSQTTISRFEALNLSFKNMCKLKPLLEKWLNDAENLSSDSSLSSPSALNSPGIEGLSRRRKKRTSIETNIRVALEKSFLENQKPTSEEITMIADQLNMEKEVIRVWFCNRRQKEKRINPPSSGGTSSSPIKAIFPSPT

Sequence	binding signal (POU1 (OCT1 POU domain))	binding signal (POU2 (OCT2 POU domain))	binding signal [1]	binding signal [2]
ATTGCAAC	0.0256 % of ANNNNAAN 8-mers	0.0178 % of ANNNNAAN 8-mers	0.0195 % of ANNNNAAN 8-mers	0.0272 % of ANNNNAAN 8-mers
AAGTTAAT	0.165 % of ANNNNAAN 8-mers	0.178 % of ANNNNAAN 8-mers	0.102 % of ANNNNAAN 8-mers	0.102 % of ANNNNAAN 8-mers
AGGAAAAC	0.0591 % of ANNNNAAN 8-mers	0.0552 % of ANNNNAAN 8-mers	0.0839 % of ANNNNAAN 8-mers	0.0636 % of ANNNNAAN 8-mers
AAAATAAT	0.178 % of ANNNNAAN 8-mers	0.212 % of ANNNNAAN 8-mers	0.153 % of ANNNNAAN 8-mers	0.155 % of ANNNNAAN 8-mers
AACTTAAG	0.0351 % of ANNNNAAN 8-mers	0.042 % of ANNNNAAN 8-mers	0.0363 % of ANNNNAAN 8-mers	0.0363 % of ANNNNAAN 8-mers
AGGGAAAA	0.205 % of ANNNNAAN 8-mers	0.119 % of ANNNNAAN 8-mers	0.28 % of ANNNNAAN 8-mers	0.119 % of ANNNNAAN 8-mers
AAAAGAAG	0.0629 % of ANNNNAAN 8-mers	0.076 % of ANNNNAAN 8-mers	0.0679 % of ANNNNAAN 8-mers	0.071 % of ANNNNAAN 8-mers
AACTTAAT	0.0995 % of ANNNNAAN 8-mers	0.117 % of ANNNNAAN 8-mers	0.0613 % of ANNNNAAN 8-mers	0.0677 % of ANNNNAAN 8-mers
AAGGAAAA	0.113 % of ANNNNAAN 8-mers	0.0955 % of ANNNNAAN 8-mers	0.17 % of ANNNNAAN 8-mers	0.0999 % of ANNNNAAN 8-mers
AGATAAAG	0.0439 % of ANNNNAAN 8-mers	0.0495 % of ANNNNAAN 8-mers	0.0359 % of ANNNNAAN 8-mers	0.0281 % of ANNNNAAN 8-mers
ATCCAAAG	0.0427 % of ANNNNAAN 8-mers	0.0397 % of ANNNNAAN 8-mers	0.0566 % of ANNNNAAN 8-mers	0.0446 % of ANNNNAAN 8-mers
AGGAGAAC	0.0275 % of ANNNNAAN 8-mers	0.0363 % of ANNNNAAN 8-mers	0.0261 % of ANNNNAAN 8-mers	0.0149 % of ANNNNAAN 8-mers
ATGCGAAA	0.0835 % of ANNNNAAN 8-mers	0.0926 % of ANNNNAAN 8-mers	0.0648 % of ANNNNAAN 8-mers	0.0743 % of ANNNNAAN 8-mers
ACGTCAAC	0.013 % of ANNNNAAN 8-mers	0.0173 % of ANNNNAAN 8-mers	0.0187 % of ANNNNAAN 8-mers	0.0165 % of ANNNNAAN 8-mers
AGAGCAAG	0.0156 % of ANNNNAAN 8-mers	0.0213 % of ANNNNAAN 8-mers	0.0191 % of ANNNNAAN 8-mers	0.0132 % of ANNNNAAN 8-mers
ACGATAAT	0.0896 % of ANNNNAAN 8-mers	0.123 % of ANNNNAAN 8-mers	0.0535 % of ANNNNAAN 8-mers	0.085 % of ANNNNAAN 8-mers
AAACTAAA	0.0503 % of ANNNNAAN 8-mers	0.0483 % of ANNNNAAN 8-mers	0.0523 % of ANNNNAAN 8-mers	0.0471 % of ANNNNAAN 8-mers
ACTCTAAA	0.0271 % of ANNNNAAN 8-mers	0.0299 % of ANNNNAAN 8-mers	0.0285 % of ANNNNAAN 8-mers	0.0248 % of ANNNNAAN 8-mers
ACGGAAAT	0.087 % of ANNNNAAN 8-mers	0.099 % of ANNNNAAN 8-mers	0.142 % of ANNNNAAN 8-mers	0.0792 % of ANNNNAAN 8-mers
AGGTCAAA	0.0587 % of ANNNNAAN 8-mers	0.0403 % of ANNNNAAN 8-mers	0.0632 % of ANNNNAAN 8-mers	0.0421 % of ANNNNAAN 8-mers
AAAGCAAA	0.106 % of ANNNNAAN 8-mers	0.0754 % of ANNNNAAN 8-mers	0.179 % of ANNNNAAN 8-mers	0.0908 % of ANNNNAAN 8-mers
ATCTAAAG	0.0412 % of ANNNNAAN 8-mers	0.0397 % of ANNNNAAN 8-mers	0.0503 % of ANNNNAAN 8-mers	0.0479 % of ANNNNAAN 8-mers
ATGCTAAT	1.85 % of ANNNNAAN 8-mers	1.82 % of ANNNNAAN 8-mers	0.249 % of ANNNNAAN 8-mers	0.283 % of ANNNNAAN 8-mers
ATTCAAAT	1.58 % of ANNNNAAN 8-mers	1.29 % of ANNNNAAN 8-mers	1.57 % of ANNNNAAN 8-mers	1.95 % of ANNNNAAN 8-mers
AGCTCAAT	0.037 % of ANNNNAAN 8-mers	0.0316 % of ANNNNAAN 8-mers	0.0261 % of ANNNNAAN 8-mers	0.0223 % of ANNNNAAN 8-mers
ATAGTAAG	0.0633 % of ANNNNAAN 8-mers	0.0806 % of ANNNNAAN 8-mers	0.0656 % of ANNNNAAN 8-mers	0.0619 % of ANNNNAAN 8-mers
